Source: PubChem BioAssay (EPA / NIEHS)
Inconclusive results are not listed. Activity calls are given as the source filed them. Rule for the calls: active = hit-call score of the fitted dose curve at least 0.9, where 1 is the maximum; inconclusive = response in the unintended direction; inactive = score below 0.9.

How the values were obtained:
[1] = target: human Protein Phosphatase, Mg2+/Mn2+ Dependent 1A (PPM1A), PPM1A (gene 5494) (UniProt P35813); experiment: NVS_ENZ_hPPM1A: NovaScreen (NVS) Enzymatic Assay for human Protein Phosphatase, Mg2+/Mn2+ Dependent 1A (PPM1A) (AID 2283198)
Summary of the method: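 Cell-free recombinant PPM1A phosphatase assay with fluorescent substrate, read 1 h after dosing by electrophoretic mobility shift. Chemicals screened in duplicate at 25 uM, then in concentration-response up to 50 uM; loss of activity versus DMSO.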

[2] = target: Serine/threonine-protein phosphatase PP1-alpha catalytic subunit (Homo sapiens) (UniProt P62136); experiment: NVS_ENZ_hPPP1CA: NovaScreen (NVS) Enzymatic Assay for human Protein Phosphatase 1 Aatalytic subunit Alpha (PPP1CA) (AID 2283200)
Experimental: NVS_ENZ_hPPP1CA is a biochemical, single-readout assay that uses extracted gene-proteins in a cell-free assay. Measurements were taken 1.33 hours after chemical dosing in a 384-well plate.NVS_ENZ_hPPP1CA is one of one assay component(s) measured or calculated from the NVS_ENZ_hPPP1CA assay. It is designed to make measurements of enzyme activity, a form of enzyme reporter, as detected with fluorescence intensity signals by Fluorescence and electrophoretic mobility shift technology.Data from the assay component NVS_ENZ_hPPP1CA was analyzed into 1 assay endpoint. This assay endpoint, NVS_ENZ_hPPP1CA, was analyzed in the positive analysis fitting direction relative to DMSO as the negative control and baseline of activity. Using a type of enzyme reporter, loss-of-signal activity can be used to understand changes in the enzymatic activity as they relate to the gene PPP1CA. Furthermore, this assay endpoint can be referred to as a primary readout, because this assay has produced multiple assay endpoints where this one serves a enzymatic activity function. To generalize the intended target to other relatable targets, this assay endpoint is annotated to the phosphatase intended target family, where the subfamily is serine/threonine phosphatase. […]

[3] = target: human Phosphodiesterase 10 (PDE10), PDE10A (gene 10846) (UniProt Q9Y233); experiment: NVS_ENZ_hPDE10: NovaScreen (NVS) Enzymatic Assay for human Phosphodiesterase 10 (PDE10) (AID 2283195)
Summary of the method: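 PDE10A, cell-free; 1 h incubation; fluorescence intensity + electrophoretic mobility shift separating substrate/product; DMSO = baseline; 25 uM duplicate primary, CRC up to 50 uM.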

[4] = target: Tyrosine-protein phosphatase non-receptor type 11 (Homo sapiens) (UniProt Q06124); experiment: NVS_ENZ_hPTPN11: NovaScreen (NVS) Enzymatic Assay for human Protein Tyrosine Phosphatase Non-receptor Type 11 (PTPN11) (AID 2283202)
Summary of the method: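 Recombinant human PTPN11 activity on a fluorescent substrate, with substrate/product separated by electrophoretic mobility shift; read 0.5 h after dosing, loss of signal vs DMSO. Duplicate 25 uM screen, then concentration-response up to 50 uM.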

Serine/threonine-protein phosphatase PP1-alpha catalytic subunit (Homo sapiens), sequence (P62136 whole entry, looked up): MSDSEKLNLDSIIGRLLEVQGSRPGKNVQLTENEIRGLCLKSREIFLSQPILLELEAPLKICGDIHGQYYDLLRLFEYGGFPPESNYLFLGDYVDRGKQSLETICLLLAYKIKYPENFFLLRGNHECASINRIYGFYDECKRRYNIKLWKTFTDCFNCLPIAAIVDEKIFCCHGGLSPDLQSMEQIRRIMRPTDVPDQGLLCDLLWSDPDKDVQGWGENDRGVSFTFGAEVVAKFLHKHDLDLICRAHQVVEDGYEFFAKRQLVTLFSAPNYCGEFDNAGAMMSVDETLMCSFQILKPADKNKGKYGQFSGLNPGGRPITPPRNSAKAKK
Tyrosine-protein phosphatase non-receptor type 11 (Homo sapiens), sequence (Q06124 whole entry, looked up): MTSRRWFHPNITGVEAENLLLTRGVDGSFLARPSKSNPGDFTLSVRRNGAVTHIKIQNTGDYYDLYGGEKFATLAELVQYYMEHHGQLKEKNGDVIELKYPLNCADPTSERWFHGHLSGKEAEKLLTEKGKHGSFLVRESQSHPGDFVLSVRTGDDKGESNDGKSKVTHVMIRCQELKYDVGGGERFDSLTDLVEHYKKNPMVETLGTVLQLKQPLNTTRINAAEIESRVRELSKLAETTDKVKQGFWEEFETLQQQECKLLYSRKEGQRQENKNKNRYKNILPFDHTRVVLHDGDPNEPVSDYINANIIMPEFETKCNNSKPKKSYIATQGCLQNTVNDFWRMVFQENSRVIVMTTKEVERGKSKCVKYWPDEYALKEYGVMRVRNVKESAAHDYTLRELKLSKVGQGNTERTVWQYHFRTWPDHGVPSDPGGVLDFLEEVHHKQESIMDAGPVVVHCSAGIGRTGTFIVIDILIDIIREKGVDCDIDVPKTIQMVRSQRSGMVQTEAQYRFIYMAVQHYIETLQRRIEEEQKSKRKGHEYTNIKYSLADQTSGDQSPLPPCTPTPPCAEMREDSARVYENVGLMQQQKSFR
human Phosphodiesterase 10 (PDE10), PDE10A (gene 10846), sequence (Q9Y233 whole entry, looked up): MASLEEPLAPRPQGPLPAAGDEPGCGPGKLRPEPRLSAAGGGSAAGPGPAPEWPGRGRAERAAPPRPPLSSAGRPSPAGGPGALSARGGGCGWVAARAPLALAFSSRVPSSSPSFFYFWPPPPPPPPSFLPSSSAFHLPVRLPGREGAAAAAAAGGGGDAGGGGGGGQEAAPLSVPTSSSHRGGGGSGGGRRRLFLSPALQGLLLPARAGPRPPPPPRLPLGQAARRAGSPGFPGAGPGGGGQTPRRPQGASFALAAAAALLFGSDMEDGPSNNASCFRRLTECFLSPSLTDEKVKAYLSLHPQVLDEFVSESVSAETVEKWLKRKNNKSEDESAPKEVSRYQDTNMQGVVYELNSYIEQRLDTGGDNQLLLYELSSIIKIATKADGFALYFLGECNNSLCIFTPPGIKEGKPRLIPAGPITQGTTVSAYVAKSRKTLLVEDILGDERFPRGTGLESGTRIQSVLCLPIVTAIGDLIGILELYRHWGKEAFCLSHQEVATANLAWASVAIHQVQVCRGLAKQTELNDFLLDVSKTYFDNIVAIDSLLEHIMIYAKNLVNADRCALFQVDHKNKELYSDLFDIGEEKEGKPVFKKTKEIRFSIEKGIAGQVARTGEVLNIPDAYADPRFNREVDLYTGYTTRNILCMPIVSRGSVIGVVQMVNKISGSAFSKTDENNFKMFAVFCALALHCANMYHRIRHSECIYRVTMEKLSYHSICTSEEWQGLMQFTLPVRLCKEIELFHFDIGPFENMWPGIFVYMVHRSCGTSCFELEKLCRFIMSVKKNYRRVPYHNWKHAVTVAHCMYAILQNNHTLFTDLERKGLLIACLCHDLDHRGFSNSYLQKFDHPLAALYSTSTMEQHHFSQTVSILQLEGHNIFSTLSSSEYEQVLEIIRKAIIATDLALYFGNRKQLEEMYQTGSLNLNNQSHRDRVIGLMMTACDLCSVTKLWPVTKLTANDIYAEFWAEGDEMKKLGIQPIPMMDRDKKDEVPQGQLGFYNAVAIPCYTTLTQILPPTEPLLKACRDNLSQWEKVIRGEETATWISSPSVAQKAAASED
human Protein Phosphatase, Mg2+/Mn2+ Dependent 1A (PPM1A), PPM1A (gene 5494), sequence (P35813 whole entry, looked up): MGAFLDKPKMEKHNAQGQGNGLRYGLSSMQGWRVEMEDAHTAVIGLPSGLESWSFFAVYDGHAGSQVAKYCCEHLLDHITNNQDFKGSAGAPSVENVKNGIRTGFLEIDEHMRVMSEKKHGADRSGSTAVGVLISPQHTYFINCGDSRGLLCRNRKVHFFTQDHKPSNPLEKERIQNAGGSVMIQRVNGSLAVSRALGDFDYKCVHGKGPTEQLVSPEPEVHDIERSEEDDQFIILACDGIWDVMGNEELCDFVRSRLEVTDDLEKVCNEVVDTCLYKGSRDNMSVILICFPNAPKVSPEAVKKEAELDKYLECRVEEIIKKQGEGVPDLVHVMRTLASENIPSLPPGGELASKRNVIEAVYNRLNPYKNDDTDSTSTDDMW

O=C(N[C@H]1CN2CCC1CC2)c1ccc2c(c1)OCCO2
outcome [1]: inactive

CCCCCCCCCCCCc1cccc(S(=O)(=O)O)c1
AC50 [2]: 35.3 µM (active)

COc1ccccc1N
outcome [3]: inactive
AC50 [2]: 14.8 µM (active)

COc1nn(C(=O)NS(=O)(=O)c2ccccc2OC(F)(F)F)c(=O)n1C
AC50 [4]: 13.3 µM (active)

O=C1c2ccccc2C(=O)C1C(=O)C(c1ccccc1)c1ccc(Cl)cc1 (stereo unspecified)
AC50 [4]: 9.45 µM (active)
